High-throughput results deposited in PubChem by National Center for Advancing Translational Sciences (NCATS).
Shiga inhibitor = blocks Shiga toxin action in Vero cells; Vero cells, Shiga toxin protein synthesis inhibition reporter; inhibition, % at 38.7 µM; 290,000 tested, 9.2% active; in the data active = inhibition mostly above about 28%, no sharp cut-off; inactive = mostly below about 43%; also: 0% is about no effect
Cycloheximide cs = counter-screen for Shiga toxin inhibitors: cycloheximide protein synthesis inhibition. AID 2314. max response, %. cell reporter, cycloheximide protein synthesis inhibition counterscreen. 300,000 tested, 12% active; in the data active = max response mostly above about 13%, no sharp cut-off; inactive = mostly below about 14%; also: read at 38.3 µM for the half of the compounds with a filed dose; 0% is about no effect
LmPK inhibitor = blocks Leishmania mexicana pyruvate kinase activity; Q27686; 290,000 tested, 0.37% active; purified LmPK, Kinase-Glo ATP luminescence, 1 h; Potency, µM (top dose mostly 57.5 µM), inactives show top-dose activity change, negative = inhibition, actives largely listed as inhibitors; AID 1721; also: potency is read from the fitted curve at half-maximal effect; % is scaled to controls: 0 for no effect and ±100 for the full control effect
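Pyruvate kinase activity monitored as ATP production (luciferase luminescence). Conditions: 0.1 nM enzyme, 0.5 mM PEP, 0.1 mM ADP, 1 h, RT; normalized against uninhibited and no-enzyme wells.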
TbPYK inhibitor = blocks Trypanosoma brucei pyruvate kinase; TbPYK enzyme, Kinase-Glo Plus ATP luminescence, 45 min; 410,000 tested, 0.12% active; Potency, µM (top dose mostly 76.8 µM), inactives show top-dose activity, negative = inhibition, most hits filed as inhibitors; Q57TT1; also: potency is read from the fitted curve at half-maximal effect; % is scaled to controls: 0 for no effect and ±100 for the full control effect; nearly all actives have a fitted effect of over 50% in size
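TbPYK + substrate in 50 mM TEA pH 7.2, 100 mM KCl, 10 mM MgCl2, 0.05% BSA, 0.01% Tween-20; cpd pinned; ADP 130 uM final; 45 min RT; Kinase-Glo Plus 10 min; luminescence endpoint.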
Sm TGR block = blocks Schistosoma mansoni thioredoxin glutathione reductase; purified TGR, DTNB reduction, TNB absorbance 405 nm; Q962Y6; 360,000 tested, 3% active; AID 485364; Potency, µM (highest dose often 114 µM), for inactives: at the highest dose activity change, negative = inhibition, actives largely listed as inhibitors; also: potency is read from the fitted curve at half-maximal effect; % is scaled to controls: 0 for no effect and ±100 for the full control effect; nearly all actives have a fitted effect of over 60% in size
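Kinetic colorimetric format: TGR-catalysed, NADPH-driven DTNB reduction monitored via TNB absorbance. Enzyme dispensed at 20 nM; compound exposure 15 min at room temperature before reaction start.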
Giardia FBPA inh = inhibitors of Giardia lamblia fructose-1,6-bisphosphate aldolase | purified Giardia FBPA | Potency, µM (top dose mostly 59.6 µM), inactives show top-dose activity, negative = inhibition, hits mostly inhibitors | A8B2U2 | 290,000 tested, 0.71% active; also: potency is read from the fitted curve at half-maximal effect; % is scaled to controls: 0 for no effect and ±100 for the full control effect; nearly all actives have a fitted effect of over 55% in size
Target sequence (A8B2U2 whole entry, looked up): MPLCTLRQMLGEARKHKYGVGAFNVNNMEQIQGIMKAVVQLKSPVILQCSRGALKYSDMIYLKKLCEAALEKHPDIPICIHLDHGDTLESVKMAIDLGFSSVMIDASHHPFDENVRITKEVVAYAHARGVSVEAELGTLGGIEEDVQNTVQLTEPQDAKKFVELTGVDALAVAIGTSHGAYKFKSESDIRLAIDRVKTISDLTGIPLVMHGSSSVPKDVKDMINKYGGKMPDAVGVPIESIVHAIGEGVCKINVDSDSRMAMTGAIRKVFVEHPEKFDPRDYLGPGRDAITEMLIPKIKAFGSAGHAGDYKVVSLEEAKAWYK
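40 nM FBPA preincubated 10 min at RT with compound (up to 57.5 uM final), then substrate plus GAPDH/TPI/NAD/arsenate coupling and diaphorase/resazurin added. Fluorescence read after 20 min at RT, 525/598 nm.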
* = called active by the depositor; ? = inconclusive; nt = no result given; [ ] = remark or other dose. The entries come from a sample that favours hits as a whole. Unless noted, calls follow the shape of the dose curve; as a rule, active = well fitted curve in the direction sought with a large enough effect; inconclusive = small, poorly fitted or top-dose-only effect, or another doubt; inactive = no such curve, though single readings can be large; an effect the other way counts as inactive or inconclusive.

SMILES	Shiga inhibitor	Cycloheximide cs	LmPK inhibitor	TbPYK inhibitor	Sm TGR block	Giardia FBPA inh
Cc1ccc(/C=N/NC(=O)NC2CCCCC2)o1	41*	21*	1%	-5%	-9%	-1%
CC(=O)N[C@H](CC(C)C)C(=O)O	nt	nt	nt	2%	nt	4%
CN(C)CCCN(C(=O)c1ccc2c(c1)OCCO2)c1nc2ccc(Cl)cc2s1	36	15*	-3%	nt	-10%	nt
CCCN(CCC)CCNC(=O)c1cc(Sc2ccc(Cl)cc2)nc2ccccc12	nt	nt	nt	0%	8%	nt
COc1ccc(S(=O)(=O)N2CCN(C(=O)/C=C/c3ccco3)CC2)cc1	nt	nt	nt	-16%	8.9µM*	nt
CC1CN(CCCCOc2ccc3ccccc3c2)CC(C)O1 (configuration not stated)	21	22*	-3%	-10%	4%	-3%
COCCNC(=O)Cc1c(C)c2cc3c(cc2oc1=O)OC(C)(C)CC3	21	14*	-1%	-3%	5%	-2%
CC(C)(C)c1ccc(C(=O)NCCC(=O)N2CCN(c3ncccn3)CC2)cc1	5	-1	8%	8%	0%	-14%
COc1cccc(CNCCSc2nnnn2C)c1OCc1ccccc1F	nt	nt	nt	0%	-5%	nt
COc1ccc(N2CCN(C(=O)COC(=O)CNC(=O)c3cccc(OC(F)F)c3)CC2)cc1	nt	nt	nt	3%	-2%	nt
O=C(CN1CCCN(Cc2ccccc2Cl)S1(=O)=O)NCc1ccccc1	nt	nt	nt	3%[15.4 µM]	7%	nt
O=C(NCc1cccnc1)c1c[nH]c2cc3c(cc2c1=O)OCCO3	145*	35*	1%	-10%	1%	6%
Nc1nc2c(cnn2CCc2ccccc2)c2nc(-c3ccco3)nn12	nt	nt	nt	nt	nt	0%
Cc1ccc(NC(=O)CN(C)S(=O)(=O)c2ccc3c(c2)CCC(=O)N3)c(C)c1	nt	nt	nt	-6%	-8%	nt
CC1=C(c2ccc(Cl)cc2)S(=O)(=O)NC1=NCCCN1CCN(c2cc(C)ccc2C)CC1	nt	nt	nt	-4%	-1%	nt
COc1ccc(NC(=O)C(c2ccc(C)cc2)N(C)C(=O)/C=C\c2ccc3c(c2)OCO3)cc1 (configuration not stated)	nt	nt	nt	-1%	7%	nt
CCc1ccc(C(=O)c2cn(CC(=O)NCc3ccc(C)cc3)c3nc(C)ccc3c2=O)cc1	nt	nt	nt	0%	-1%	nt
Cc1cc(C)cc(-n2ccn(CC(=O)Nc3ccccc3F)c(=O)c2=O)c1	nt	nt	nt	0%	-12%	nt
NNC(=O)c1cc(-c2ccco2)[nH]n1	2	10	1%	0%	-8%	-5%
Nc1ccc(-c2nc3ccc(N)cc3o2)cc1	35	39*	-17%	-24%	5%	-9%
CC1(C)CC(=O)c2sc(NC(=O)c3ccco3)nc2C1	29	33*	-8%	-1%	-32%	11%
COc1cccc(C(O)c2nc(/C=C/c3ccc(C(F)(F)F)cc3)cs2)c1 (configuration not stated)	nt	nt	nt	5%	nt	nt
COc1ccccc1NC(=O)Cn1cnc2c(oc3nc4c(cc32)CCCC4)c1=O	-10	-2	9%	-2%	-14%	11%
O=C(NCc1ccccc1)Nc1cccn(Cc2ccccc2)c1=O	-4	13	-1%	-7%	2%	-7%
c1cncc(CNc2ncnc3ccc(-c4ccco4)cc23)c1	nt	nt	nt	nt	8.9µM*	nt
SMILES	Shiga inhibitor	Cycloheximide cs	LmPK inhibitor	TbPYK inhibitor	Sm TGR block	Giardia FBPA inh
O=C(c1ccco1)N1CCN(C(=O)c2ccc(CS(=O)c3ccc(Br)cc3)o2)CC1 (configuration not stated)	nt	nt	nt	-1%	nt	nt
Cc1ccc(-n2[nH]c(C)c(C=Nc3ccc(Br)cn3)c2=O)cc1	3	1	-19%	-1%	-2%	-2%
Cc1ccc[n+](C(C(=S)NCc2ccco2)=C([O-])c2ccccc2Cl)c1	nt	nt	nt	-5%	nt	nt
Cc1ccc(C(=O)NC(=S)NCc2cccnc2)cc1C	14	13	-6%	2%	50µM*	8%
CC(C)(C)NC(=O)CN1CCCN(C(=O)COc2ccc(Cl)c3ccccc23)CC1	nt	nt	nt	4%	-6%	nt
Cc1cccn2cc(CSc3ccccc3N)nc12	59	31*	-9%	-7%	-1%	-1%
